Test results published in PMC4336329 (PLoS ONE, 2015).
Among all 310,000 compounds or so, about 14,000 (4.5%) showed an effect of 50% or more. The effect is printed as a negative number. This excerpt belongs to a sample that is enriched for strong results.

Each molecule was assayed against human ether-à-go-go-related gene (hERG) potassium channel (human, UniProt Q12809) (assay: primary screen, population patch clamp on CHO cells stably expressing hERG; higher = less effect of the substance).
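Note: peak tail current of the secondary pulse compared with the same well before compound.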

Sequence of human ether-à-go-go-related gene (hERG) potassium channel (Q12809 whole entry, looked up): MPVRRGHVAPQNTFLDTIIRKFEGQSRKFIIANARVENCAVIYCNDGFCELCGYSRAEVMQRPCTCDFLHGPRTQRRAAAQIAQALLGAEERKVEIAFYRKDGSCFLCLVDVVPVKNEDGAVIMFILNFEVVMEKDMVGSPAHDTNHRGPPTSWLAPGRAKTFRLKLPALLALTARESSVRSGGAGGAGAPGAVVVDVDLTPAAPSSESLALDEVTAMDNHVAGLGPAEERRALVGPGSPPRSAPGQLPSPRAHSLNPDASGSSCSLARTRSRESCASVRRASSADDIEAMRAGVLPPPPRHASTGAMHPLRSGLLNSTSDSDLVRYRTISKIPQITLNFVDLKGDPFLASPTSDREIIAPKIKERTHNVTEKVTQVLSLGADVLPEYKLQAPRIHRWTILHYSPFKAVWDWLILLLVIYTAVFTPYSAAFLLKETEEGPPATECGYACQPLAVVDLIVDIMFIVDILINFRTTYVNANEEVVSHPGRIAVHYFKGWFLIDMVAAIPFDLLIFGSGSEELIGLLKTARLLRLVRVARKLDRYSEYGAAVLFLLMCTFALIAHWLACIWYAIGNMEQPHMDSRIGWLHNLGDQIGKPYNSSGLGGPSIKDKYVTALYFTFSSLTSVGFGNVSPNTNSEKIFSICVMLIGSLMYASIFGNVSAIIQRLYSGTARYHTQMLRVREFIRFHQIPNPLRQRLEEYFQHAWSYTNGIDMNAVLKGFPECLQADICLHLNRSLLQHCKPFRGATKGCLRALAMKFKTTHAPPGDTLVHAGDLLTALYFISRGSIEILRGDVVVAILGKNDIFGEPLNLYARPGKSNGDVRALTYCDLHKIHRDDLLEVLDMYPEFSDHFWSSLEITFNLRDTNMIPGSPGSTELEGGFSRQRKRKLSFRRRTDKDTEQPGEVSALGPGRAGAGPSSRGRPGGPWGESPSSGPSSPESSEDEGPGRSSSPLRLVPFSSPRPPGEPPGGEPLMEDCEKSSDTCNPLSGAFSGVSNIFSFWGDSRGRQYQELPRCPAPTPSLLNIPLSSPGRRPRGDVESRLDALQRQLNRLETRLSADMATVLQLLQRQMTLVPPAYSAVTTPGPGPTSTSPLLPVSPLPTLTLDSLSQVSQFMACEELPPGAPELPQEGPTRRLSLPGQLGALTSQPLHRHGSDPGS

| SMILES | hERG current change (%, negative = inhibition) at 10uM [%] |
| --- | --- |
| Cc1ccc(CN2C3CCCC2CC(NC(=O)Nc2cccc(F)c2)C3)cc1 (stereo not drawn) | -85.7 |
| Cc1ccc(-c2nc(NCCN(C)C)c3ccccc3n2)cc1 | -44.9 |
| c1cc2c(cc1Oc1nc(N3CCOCC3)nc(N3CCOCC3)n1)OCO2 | 3.77 |
| N#Cc1cccc(NC(=O)CCn2ccnc2)c1 | 2.87 |
| CC(=O)NC(CC(=O)N1CCN(C(C)=O)CC1)c1ccccc1 (stereo not drawn) | 27 |
| CCN(C(=O)COC(=O)C1=COCCO1)c1ccccc1 | -2.33 |
| NC(=O)CSc1nnc(NC(=O)C2CC(=O)N(c3ccc(F)cc3)C2)s1 (stereo not drawn) | 26.1 |
| O=c1c2ccccc2nc(SCc2ccncc2)n1CC1CCCO1 (stereo not drawn) | -54 |
| Cc1oc(-c2ccc(-c3ccccc3)cc2)nc1CN1CCN(CC(=O)N(C)C)CC1 | -53 |
| CC(C)CC(=O)NC(=S)N1CCN(c2ccc([N+](=O)[O-])cc2Cl)CC1 | -30.9 |
| CC(C)N1CCC(N2CCN(Cc3cccc4nonc34)CC2CCO)CC1 (stereo not drawn) | 3.08 |
| CCN(Cc1ccccc1)C(=O)COC(=O)c1c(C)nsc1NC | -6.97 |
| COc1ccc2oc(=O)c(-c3csc(Nc4cccc(O)c4)n3)cc2c1 | 25.8 |
| CCN1CCN(c2cc(C)c3cc(NC(=O)c4ccc(Br)o4)ccc3n2)CC1 | -56 |
| CCOc1ccc(-n2c(=O)c3ccccc3c3ccccc3c2=O)cc1 | 17.8 |
| Cc1noc(C)c1COc1cccc(C(=O)OC(C)C(=O)Nc2ccc3c(c2)OCO3)c1 (stereo not drawn) | -61.2 |
| CCOC(=O)CC1CCCCN1Cc1nc(-c2ccc(F)c(OC)c2)oc1C (stereo not drawn) | -65.5 |
| C/C(=N\NC(=O)C(NC(=O)c1ccccc1)C(C)C)c1ccccc1 (stereo not drawn) | 21.2 |
| Cn1c(=O)[nH]c(=O)c2c1ncn2CCCc1ccccc1 | 1.26 |
| COCCCNCC(O)COc1cccc2[nH]c(C)cc12 (stereo not drawn) | 10 |
| COc1cccc(C(=O)CN2CCN(S(=O)(=O)c3cccc([N+](=O)[O-])c3)CC2)c1 | -9.29 |
| N#CCCNC(=O)Cn1c(COc2ccc(Cl)cc2)nc2ccccc21 | -24.5 |
| CC(=O)N1CCN(C(=S)c2cccc([N+](=O)[O-])c2)CC1 | 8.96 |
| O=C(c1ccc2c(c1)OCO2)C1CCCN(Cc2c(F)ccc(F)c2F)C1 (stereo not drawn) | -15.8 |

| SMILES | hERG current change (%, negative = inhibition) at 10uM [%] |
| --- | --- |
| COC(=O)c1ccc(-c2nc(CN3CCN(Cc4cccc(C)c4)CC3)c(C)o2)cc1 | -25.3 |
| FC(F)(F)c1ccc(N2CCOCC2)c(Nc2nc3ccccc3n3cnnc23)c1 | 7.53 |
| CC(C)c1cc(NCCCN2CCOCC2)n2c(nc3ccccc32)c1C#N | -79.9 |
| COCCn1c(SCCN2CCOCC2)nc2c1c(=O)[nH]c(=O)n2C | 14.2 |
| COc1ccc(NS(=O)(=O)c2cccc(C(=O)NCCCN3CCOCC3)c2)cc1 | 5.96 |
| CCCNC(=O)COC(=O)c1cccnc1Nc1ccccc1F | -9.21 |
| COCc1cc(CN2CCN(CCc3ccccc3)C(CCO)C2)ccc1OC (stereo not drawn) | -56.9 |
| C/C(Cl)=C/Cn1c(SCCN2CCOCC2)nc2c1c(=O)[nH]c(=O)n2C | -64.6 |
| O=C(NCCc1cccc(C(F)(F)F)c1)C1CCC(=O)N(Cc2ccc(Cl)cc2)C1 (stereo not drawn) | -59 |
| O=C(CN1C(=O)c2ccccc2C1=O)Nc1cc(C(=O)O)cc(C(=O)O)c1 | 7.72 |
| O=C(c1ccc(COc2ccc3ccccc3c2)o1)N1N=C(C(F)F)CC1(O)C(F)F (stereo not drawn) | -2.62 |
| O=C(/C=C/c1ccco1)NCC1COc2ccccc2O1 (stereo not drawn) | -0.808 |
| O=C(Nc1cc(Cl)ccc1Oc1ccccc1)c1ccccc1F | -4.45 |
| OC1CCN(Cc2ccc(OCc3ccccc3)cc2)CC1 | -5.07 |
| CN(CC(=O)Nc1cccc(F)c1)C(=O)CCc1nc2ccccc2c(=O)[nH]1 | 2.42 |
| O=C(NCc1cccnc1)Nc1cccc(Cl)c1 | 15 |
| CCN(CC)N=Nc1cccc(NC(C)=O)c1 | 0.363 |
| CCSc1ccc2cc(OC)ccc2[n+]1CC.[I-] | 10.8 |
| CC(=O)c1ccc(OCC(O)CNCc2ccc3c(c2)OCO3)cc1 (stereo not drawn) | -26.1 |
| Cn1c(=O)[nH]c(=O)c2c1nc(OC(=O)c1ccccc1)n2CC(O)COc1ccccc1 (stereo not drawn) | 23.2 |
| O=C(Nc1ccc(C(=O)N2CCCC2)cc1)c1ccccc1Br | 19.8 |
| Cc1nn(Cc2c(Cl)cccc2Cl)c(C)c1NC(=O)/C=C/c1cnn(C)c1C | 8.85 |
| C#CCOCCOCCOCCNc1nc(N2CCN(C(=O)[C@H](CCC(=O)O)n3cc(C(N)CO)nn3)CC2)nc(N2CCN(C(=O)[C@H](Cc3ccc(O)cc3)n3cc(C(N)[C@H](C)CC)nn3)CC2)n1.Cl (stereo partly drawn) | 9.89 |
| Cc1cc(C(=O)COC(=O)c2cccnc2Cl)c(C)n1CC1CCCO1 (stereo not drawn) | -20.1 |

| SMILES | hERG current change (%, negative = inhibition) at 10uM [%] |
| --- | --- |
| CCN1CCN(c2ccc(S(=O)(=O)N3CCOCC3)cc2NC(=O)COc2ccc(F)cc2Cl)CC1 | -24.4 |
| O=c1[nH]c(CSc2nc3ccccc3[nH]2)nc2c1cnn2-c1ccccc1 | -17.6 |
| O=C(CN1CCN(C(C(=O)Nc2ccc(Cl)cc2C(F)(F)F)c2ccccc2)CC1)NC1CC1 (stereo not drawn) | -70.2 |
| Cn1ncc2c(Nc3ccc(Cl)c(Cl)c3)ncnc21 | 14.5 |
| CCCCn1c(=O)[nH]c(=O)c2c1nc(COc1ccc(C#N)cc1)n2CCC | -57.2 |
| O=c1[nH]c(CN2CCN(CCO)CC2)nc2ccccc12 | 21.5 |
| CCCC(=O)Nc1nnc(-c2ccco2)s1 | 2.55 |
| Cl.O=C(CNC1CCN(Cc2ccccc2)CC1)Nc1ccc(S(=O)(=O)N2CCCCC2)cc1 | -69.7 |
| CCCOc1ccc(N2C(=O)CC(SCc3nc4ccccc4[nH]3)C2=O)cc1 (stereo not drawn) | -41.2 |
| Cn1nc(C(=O)NCCCN2CCCCC2)c2c1-c1ccccc1S(=O)(=O)C2 | -0.878 |
| Cc1cc(C)c(CSc2ncc(-c3ccc([N+](=O)[O-])cc3)[nH]2)c(C)c1 | -10.2 |
| CC(=O)Nc1ccc(N=Nc2ccccc2)cc1 | 8.44 |
| O=C(CSc1nnc(-c2ccncc2)o1)N1CCCC1 | -19.1 |
| CSc1ccc(CN2CCC(Oc3cccc(C(=O)N4CCCC4)c3)CC2)cc1 | -60.7 |
| O=C(Nc1c2c(nc3ccccc13)CCCC2)c1ccccc1Cl | 17.2 |
| O=C(c1cc2nc(-c3ccc(F)cc3)cc(C(F)(F)F)n2n1)N1CCCCC1c1cccnc1 (stereo not drawn) | -80.2 |
| O=C1C(O)CC2c3ccccc3CC3(CCCC3)N12 (stereo not drawn) | 6.83 |
| Clc1ccc2oc(SCc3cccnc3)nc2c1 | -16.2 |
| CCCN1CCN(C(=O)c2cn(CC(C)C)c(=O)c3cc(OC)c(OC)cc23)CC1 | -41.1 |
| O=C(OCc1cccnc1)C1=Cc2ccccc2OC1 | -64.9 |
| CCC/C(=N\NC(=O)Cc1csc(N2CCOCC2)n1)c1ccccc1 | -13.5 |
| COc1ccc(NC(=O)CCC(=O)c2cccs2)cc1Cl | 17.6 |
| CCOC(=O)c1c(-c2ccc(OC)cc2)csc1NC(=O)CCN1CCOCC1 | -53.2 |
| CCOC(=O)N1CCN(CC(O)COc2cc(C)ccc2C(C)C)CC1.Cl (stereo not drawn) | -26.8 |

| SMILES | hERG current change (%, negative = inhibition) at 10uM [%] |
| --- | --- |
| C[C@H](NC(=O)C1CCN(S(=O)(=O)c2ccccc2)CC1)C(=O)NCc1cccc(C(F)(F)F)c1 | -2.33 |
| COCCn1c(SCC(=O)Nc2ccc(N3CCOCC3)cc2)nc2ccccc21 | -4.58 |
| Cc1cc(N2CC34C=CC(O3)C(C(=O)O)C4C2=O)no1 (stereo not drawn) | 2.22 |
| OCCC1CN(CC(c2ccccc2)c2ccccc2)CCN1C1CCCC1 (stereo not drawn) | -71.2 |
| CSc1nc2nc(-c3ccc(F)cc3)c(CCN3CCN(C)CC3)cn2n1 | -2.66 |
| O=S(=O)(NCc1ccccc1)c1ccc(Cl)c(S(=O)(=O)NCc2ccccc2)c1 | -33 |
| CCOc1ccccc1CNC(=O)c1ccc2nc(N3CCOCC3)sc2c1 | -47.5 |
| CCOC(=O)C1(Cc2cccc(OC)c2)CCN(Cc2cnc(SC)nc2)CC1 | -27 |
| CCOC(=O)C1CCN(C(=O)c2ccc(OC)cc2OC)CC1 | -25.5 |
| Cl.c1ccc(OCCN2C3=NCCN3c3ccccc32)cc1 | -73.3 |
| CC1(OC(=O)CCc2ccccc2)C(=O)C=C2C=C3CCCN3C=C2C1=O (stereo not drawn) | -1.36 |
| CCOC(=O)CCc1c(C)nc(SCC(=O)O)c(C#N)c1C | -2.59 |
| Cn1c(=O)cc(OCCCC(=O)Nc2cccnc2)c2ccccc21 | 0.169 |
| O=C(NCc1ccc2c(c1)OCO2)C1(S(=O)(=O)c2ccccc2)CC1 | 13.4 |
| COc1ccc(C(=S)N2CCOCC2)cc1OC(=O)c1ccc([N+](=O)[O-])cc1[N+](=O)[O-] | -52 |
| Cc1ccc(N(CC(=O)NC2CCCC2)C(=O)CCC(=O)Nc2nc(C)cs2)cc1 | -11.9 |
| CC(C)(C)C(=O)N1CCN(c2ccc([N+](=O)[O-])cc2Cl)CC1 | -33.2 |
| CCOc1ccc(CCNC(=O)C2CCN(c3nn4c(=O)cc(C)nc4s3)CC2)cc1OCC | -8.23 |
| COc1ccccc1CC(=O)Nc1c[nH]c(=O)[nH]c1=O | 38.8 |
| CN(C)c1c(F)cc(-c2nn[nH]n2)cc1F | 12.9 |
| CC(=O)N(CCC(c1ccccc1)c1ccco1)Cc1cccs1 (stereo not drawn) | -52.9 |
